Nrf2 activator = Nrf2 pathway activation; Potency, µM (series often up to 46.1 µM), for inactives: at the highest dose activation, actives largely listed as activators; 0.31% of 410,000 active; AREc32 ARE-luciferase reporter (MCF7-derived line), luminescence, 24 h; further: % of control where 0% means no effect; nearly all actives have a fitted effect of over 65% in size
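ARE activation measured as luciferase luminescence (Steady-Glo, 30 min RT) in AREc32_Fluc cells after 24 hr compound exposure at 37 deg C, 5% CO2; cells seeded overnight at 1000/well in OPTI-MEM, 5% FBS.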
ATXN2 expr inh = ATXN2 expression inhibition. HEK-293 ATXN2-luciferase reporter, luminescence, 24 h. Potency, µM (titrated, usually from 57 µM), for inactives: top-dose activity change, negative = inhibition, most hits filed as inhibitors. 0.72% of 360,000 active; further: on the % scale 0 is the no-effect control and ±100 the full control effect; nearly all actives have a fitted effect of over 55% in size
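qHTS (up to 57 uM final) was run with 24 h compound exposure of reporter cells at 37 °C. Each well was multiplexed: SteadyGlo luminescence measured ATXN2-luciferase expression after a fluorogenic Gly-Phe-AFC viability readout (25 uM final).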
ATXN viability = viability counter-screen for ATXN expression inhibitors; Potency, µM (top dose mostly 56.7 µM), actives largely listed as cytotoxic; 0.49% of 400,000 active; S2 cells (HEK-293 line with an ATXN2-luciferase reporter) viability, CellTiter-Fluor protease fluorescence, 24 h; AID 651635; further: nearly all actives have a fitted effect of over 40% in size
A549 tox = counter-screen for Nrf2 inhibitors: cytotoxicity in A549 cells. A549 ARE-Fluc cells, CellTiter-Fluor viability, 18-24 h. AID 504648. Potency, µM (top dose mostly 46 µM), for the others: at the top dose activity change, negative = cytotoxicity, most hits filed as inhibitors. 0.16% of 390,000 active; further: on the % scale 0 is the no-effect control and ±100 the full control effect
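A549 ARE_Fluc cells in 5% FBS OPTI-MEM were exposed to compounds in concentration-response for 18-24 h at 37 deg C. Viability was read by CellTiter-Fluor fluorescence (Ex 405/Em 525) after 30 min, before the luciferase read.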
Nrf2 inh = blocks Nrf2 signaling; A549 ARE-Fluc reporter, luciferase luminescence, 18-24 h; Potency, µM (top dose mostly 46 µM), inactives show top-dose activity change, negative = inhibition, most hits filed as inhibitors; 2.1% of 360,000 active; AID 504444; further: on the % scale 0 is the no-effect control and ±100 the full control effect; nearly all actives have a fitted effect of over 60% in size
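Concentration-response testing used A549 ARE_Fluc cells at 5000 cells/well. Following an 18-24 h compound incubation, viability was read by fluorescence (Ex 405/Em 525) and luciferase output by luminescence.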
Active calls of the source: *; i = inactive; ? = inconclusive; · = not tested or not shown; [ ] = dose if it differs, or a comment. Only some compounds are listed: those with a hit (about 2.9% of all), similar ones and a draw of the others. The call rests on the fitted dose curve; in most records, active means well fitted curve in the direction sought with a large enough effect; inconclusive means small, poorly fitted or top-dose-only effect, or another doubt; inactive means no such curve, though single readings can be large; an effect the other way counts as inactive or inconclusive. Potency means the concentration at half of the fitted maximal effect.

SMILES	Nrf2 activator	ATXN2 expr inh	ATXN viability	A549 tox	Nrf2 inh
Cc1ccccc1OCC(=O)Nc1nnc(S(=O)(=O)N(C)c2ccccc2)s1	0%	·	·	2%	?
Cc1ccc(-n2c(O)c(C=Nc3cc(C)on3)c3ccccc3c2=O)c(C)c1	0%[9.22 µM]	-8%	i	?	23µM*
COc1ccccc1C1CC(c2cccs2)=Nc2ccccc2S1 (configuration not stated)	18µM*	11%	i	0%	16%
COc1ccc(-c2ccc3ncnc(NCc4ccc(C)o4)c3c2)cc1OC	·	·	·	-15%	-23%
CCOC(=O)[C@]12Cc3c(cc(OC)c(OC)c3OC)[C@H]1N(C1CCCCC1)C(=O)c1cc(OC)ccc12	-4%	?	14µM*	·	·
CCOC(=O)c1cnc(-n2nc(C)cc2C)nc1NNc1nc(-c2ccccc2)cc(-c2ccccc2)n1	0%	?	i	?	8.2µM*
CCc1cc(C(=O)NCC2Cc3cc(-c4ccccc4C(C)=O)ccc3O2)no1 (configuration not stated)	·	·	i	·	·
CCN1CCC(N(Cc2ccc3c(c2)OCO3)C(=O)Nc2cccc(C)c2C)CC1	4%	-8%	i	-5%	?
CCOC(=O)c1ccc(N2C(=O)c3[nH]nc(-c4ccccc4)c3C2c2ccc(CC)cc2)cc1 (configuration not stated)	-1%	?	·	?	18µM*
CCN(CC)C(=O)Cn1cc(SCC(=O)Nc2cc(OC)ccc2OC)c2ccccc21	3%	·	·	-1%	0%
CS(=O)(=O)c1ccccc1-c1nnc(NC(=O)c2ccc3c(c2)OCCO3)o1	1%	·	·	-4%	·
COc1ccc(CNc2nc3ccccc3n2Cc2ccc(Cl)cc2)cc1OC	4%	-26%	i	-16%	23µM*
CCn1c(SCC(=O)c2cccs2)nnc1-c1cccs1	22µM*	68%	i	0%	?
Cc1cc(/C=N/n2cnnc2)c(C)n1-c1ccc(OCc2ccc(Cl)cc2)cc1	6%	-19%	?	-10%	9.2µM*
CCOCCOC(=O)c1[nH]c2c(c1C)C(=O)CC(c1cc(OC)c(OC)c(OC)c1)C2 (configuration not stated)	1%	-37%	i	-8%	23µM*
CC1CCN(S(=O)(=O)c2ccc(C(=O)Nc3ccccc3-c3nc4ccccc4[nH]3)cc2)CC1	0%	4%	i	-9%	26µM*
Nc1cccc2c1C(=O)N(C1CCC(=O)NC1=O)C2=O (configuration not stated)	·	5%	·	·	·
Cc1ccc(Cl)cc1N1CCN(Cc2nnc(-c3ccc4c(c3)OCO4)o2)CC1	0%	-21%	?	-11%	21µM*
COc1ccc(CN(C)C(=O)c2cccc(S(=O)(=O)N3CCCc4ccccc43)c2)c(OC)c1OC	-1%	?	?	?	23µM*
COc1ccc(CCCNC(=O)C2Cc3c(-c4ccccc4)ccnc3O2)cc1 (configuration not stated)	-2%	?	18µM*	·	·
Cc1ccc2[nH]c3c(N4CCc5ccccc5C4)ncnc3c2c1	9%	-26%	?	-27%	7.3µM*
Cc1ncccc1C(=O)N1CCCC(CCC(=O)N2CCN(c3ccccn3)CC2)C1 (configuration not stated)	-1%	-2%	i	-2%	-4%
Cc1ccnc(NS(=O)(=O)c2ccc(NC(=O)Nc3ccc(S(=O)(=O)Nc4nccc(C)n4)cc3)cc2)n1	·	-9%	·	·	·
Cc1ccc(C)c(N2CCN(S(=O)(=O)c3ccc(-c4cc(C(F)(F)F)on4)s3)CC2)c1	0%	·	·	-10%	?
N#Cc1nc(Nc2ccc(-c3ccccc3)cc2)nc(NC2CCCC2)n1	·	·	·	-8%	?
SMILES	Nrf2 activator	ATXN2 expr inh	ATXN viability	A549 tox	Nrf2 inh
CCOC(=O)c1ccc(N2C(=O)c3n[nH]c(-c4ccco4)c3C2c2ccc([N+](=O)[O-])cc2)cc1 (configuration not stated)	1%	?	?	-20%	?
CCCC(=O)Nc1ccc(O)c(C(C)=O)c1	·	8%	i	·	·
Cc1nc2c([nH]1)CCN(C(=O)c1ccc(NC(=O)c3ccccc3-c3ccccc3)cc1)c1ccccc1-2	·	-1%	·	·	·
CCOC(=O)C=C[C@H](C[C@@H]1CCNC1=O)NC(=O)[C@@H](CC(=O)[C@@H](NC(=O)c1cc(C)on1)C(C)C)Cc1ccc(F)cc1	·	13%	·	·	·
CCOC(=O)c1cnc(N2CCN(c3cccc(C)c3C)CC2)c2ccccc12	0%	·	·	4%	·
COc1ccc(Cn2nnnc2CN(Cc2cc3cccc(C)c3[nH]c2=O)C2CCCC2)cc1	4%	0%	i	-15%	?
COC(=O)c1sc(-c2ccc(Cl)cc2)cc1NC(=O)/C=C/C(=O)O	8.9µM*	?	·	-15%	?
Cc1cc(S(=O)(=O)NC2CCCCC2)ccc1-n1cnnn1	-1%	3%	i	-6%	12µM*
Cc1nnc(Cc2ccccc2)c2n[nH]c(C)c12	-1%	·	i	·	·
Cc1cnc(NC(=O)CCCc2nc3ccccc3s2)s1	2%	2.5µM*	?	?	·
O=C1c2cccc(OCC(=O)N3CCCc4ccccc43)c2CCN1Cc1ccc(F)cc1	1%	?	?	-2%	-24%
COc1cc(C(=O)Nc2nc(-c3ccc(C)cc3)cs2)ccc1OCC(=O)N1CCOCC1	6%	·	?	7%	-26%
COC(C(=O)Nc1ccc(S(=O)(=O)Nc2cccc3ccccc23)cc1)c1ccccc1 (configuration not stated)	0%[9.22 µM]	-4%	i	-7%	23µM*
O=C(Nc1ccc(N2CCCCC2)cc1)c1ccccn1	-3%	1.8µM*	i	-3%	?
CCCOc1ccccc1C1CC(=O)Nc2cc3c(cc21)OCCO3 (configuration not stated)	4%	8%	?	?	21µM*
CCCCN(CC)CCCNC(=O)c1sc2nc(C)cc(C)c2c1-n1cccc1	3%	·	·	6%	?
CC1CCc2nc(NC(=O)c3cc(C(C)(C)C)nn3C)sc2C1 (configuration not stated)	0%	·	i	-1%	-14%
O=[N+]([O-])C(=C1SCCS1)C(=C(Cl)Cl)N1CCCCC1	0%	-26%	i	-10%	-13%
COc1cccc(CC(=O)Nc2nc(-c3cc(OC)ccc3OC)cs2)c1	0%	-19%	i	-1%	-13%
CCn1c(=O)c(C(=O)NNS(=O)(=O)c2ccc(C)cc2)c(O)c2ccccc21	3%	-17%	i	-28%	15µM*
COc1ccc(Nc2nc(-c3ccc(C)cc3)nc3ccccc23)c(OC)c1	-1%	·	·	14%	·

High-throughput results as filed in PubChem.
